This note sets out measurements from PubChem BioAssay (NCI).

Test systems include HCT-15 colon; HT29 colon; SNB-75 CNS; SNB-19 CNS; U251 CNS; PC-3 prostate; SK-MEL-5 melanoma; UACC-62 melanoma; LOX IMVI melanoma; SK-MEL-28 melanoma.
Assay in all cases: NCI-60 one-dose screen, 48 h (100 = growth as untreated, 0 = no growth, -100 = all killed)
Holding throughout (conditions): 10 µM unless noted

This is part of a sample that, as a whole, favours compounds with a hit. Of some 83,000 tested, about 20% had one in any assay.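 Values shown are percent growth following 48 h exposure of cells in 96-well plates to a single concentration of compound; below 10 was considered active.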 Unmarked numbers belong to inactive results. Activity calls are given as the source filed them.

In the case of `Cc1nc2sc(C(=O)Nc3ccccc3)c(N)c2cc1C(C)O` (stereo not given), the growth with HCT-15 colon is 27.8%; in the assay with HT29 colon, 1.95% (active); with SNB-75 CNS, 30.9%; in the assay with SNB-19 CNS, 24.3%; in the assay with U251 CNS, 21.7%; in the assay with PC-3 prostate, 21.5%. In addition, the growth was 26.5% in the assay on SK-MEL-5 melanoma, 29.5% with UACC-62 melanoma, 47.5% in the assay with LOX IMVI melanoma and 55.8% with SK-MEL-28 melanoma.
On to `CC(=O)c1ccc(NC(=O)CSc2nnc(-c3cc(-c4ccc(Cl)cc4)nc4ccccc34)o2)cc1`, for which the growth is 76.9% in the assay on HCT-15 colon; 84.3% in the assay with HT29 colon; 82.7% in the assay with SNB-75 CNS; 78% in the assay on SNB-19 CNS; 28.6% in the assay on U251 CNS; 79.5% with PC-3 prostate. In addition, the growth in the assay with SK-MEL-5 melanoma was 90.5%; with UACC-62 melanoma, 95.7%; in the assay with LOX IMVI melanoma, 46.1%; in the assay with SK-MEL-28 melanoma it was 107%.
Consider `N#Cc1ccc(N2Cc3cc(Cl)ccc3OC3=C2C(=O)N(Cc2ccc(F)cc2)C3=O)cc1`, for which the growth in the assay with HCT-15 colon was -54.9% (active); with HT29 colon, -59.1% (active); in the assay on SNB-75 CNS, -3.4% (active); in the assay on SNB-19 CNS, 57.8%; in the assay with U251 CNS, -61.1% (active); in the assay with PC-3 prostate, 11.8%. The growth with SK-MEL-5 melanoma was -33.1% (active); with UACC-62 melanoma, -41.1% (active); in the assay with LOX IMVI melanoma it was -93% (active); in the assay on SK-MEL-28 melanoma it was -64.1% (active).
On to `COc1cc(-c2nn(-c3ccc(Br)cc3)cc2CO)ccc1O`, for which the growth in the assay on HCT-15 colon was 87.4%; in the assay with HT29 colon, 88.8%; in the assay with SNB-75 CNS, 87.7%; with SNB-19 CNS, 94%; in the assay on U251 CNS, 95.2%; in the assay with PC-3 prostate, 75%. In addition, the growth in the assay on SK-MEL-5 melanoma is 94.1%; with UACC-62 melanoma, 78.9%; with LOX IMVI melanoma, 86.5%; in the assay with SK-MEL-28 melanoma, 110%.
`O=C(CCl)N1CCCc2ccccc21`: the growth was 99.8% in the assay with HCT-15 colon; 103% in the assay on HT29 colon; 72.6% in the assay with SNB-75 CNS; 100% in the assay with SNB-19 CNS; 105% with U251 CNS; 96.8% in the assay with PC-3 prostate. The growth in the assay with SK-MEL-5 melanoma was 95.7%; in the assay with UACC-62 melanoma, 94.3%; in the assay on LOX IMVI melanoma, 99.6%; in the assay on SK-MEL-28 melanoma, 103%.
As to `O=C1C(Cl)=C(Nc2ccc3c(c2NC2=C(Cl)C(=O)c4ccccc4C2=O)C(=O)c2ccccc2C3=O)C(=O)c2ccccc21`, the growth in the assay on HCT-15 colon was 15.6%; in the assay on HT29 colon, 5.49% (active); in the assay on SNB-75 CNS, -15.1% (active); with SNB-19 CNS, 29.1%; in the assay with U251 CNS, 14.3%; in the assay on PC-3 prostate, 11%. For the same compound, the growth in the assay on SK-MEL-5 melanoma is -95.5% (active); in the assay with UACC-62 melanoma, -62.6% (active); with LOX IMVI melanoma, 3.18% (active); in the assay with SK-MEL-28 melanoma it was 47.1%.
For `CCCCOc1nc2ccc(C)cc2cc1/C=C/C(=O)/C=C/c1ccc2c(c1)OCO2`, the growth in the assay on HCT-15 colon was 97.8%; in the assay with HT29 colon, 63.6%; in the assay with SNB-75 CNS, 97.1%; in the assay on SNB-19 CNS it was 92.9%; in the assay with U251 CNS, 48.4%; with PC-3 prostate, 72.4%. For the same compound, the growth in the assay on SK-MEL-5 melanoma is 77.6%; in the assay on UACC-62 melanoma, 75.6%; in the assay with LOX IMVI melanoma, 77.3%; in the assay with SK-MEL-28 melanoma it was 109%.
As to `O=C(O)COc1ccc2c(=O)c3sc4c(=O)c5ccccc5c(=O)c4c3c(=O)c2c1`, the growth in the assay on HCT-15 colon is -75% (active); in the assay on HT29 colon, -37.4% (active); in the assay with SNB-75 CNS, -42% (active); in the assay with SNB-19 CNS, 0.0814% (active); in the assay with U251 CNS, 29.8%; with PC-3 prostate it was 54%. The growth in the assay with SK-MEL-5 melanoma was -99.6% (active); with UACC-62 melanoma it was -91.4% (active); in the assay on LOX IMVI melanoma, -37.6% (active); with SK-MEL-28 melanoma it was -16.2% (active).
With `Oc1ccccc1-c1nc2c3ccccc3c3ccccc3c2o1`, the growth is 92.1% in the assay with HCT-15 colon; 106% with HT29 colon; 89.7% in the assay on SNB-75 CNS; 95.7% in the assay on SNB-19 CNS; 82% in the assay with U251 CNS; 77.8% with PC-3 prostate. The growth was 98.6% with SK-MEL-5 melanoma, 88.4% with UACC-62 melanoma, 90.6% in the assay on LOX IMVI melanoma and 117% with SK-MEL-28 melanoma.
As for `O=C(CN1N=C(c2ccc(F)cc2)CCC1=O)Nc1nccs1`, the growth in the assay on HCT-15 colon is 99.3%; in the assay with HT29 colon, 87%; in the assay on SNB-75 CNS it was 92.2%; in the assay with SNB-19 CNS, 91.4%; in the assay with U251 CNS, 101%; with PC-3 prostate, 88.3%. For the same compound, the growth with SK-MEL-5 melanoma was 98.4%; with UACC-62 melanoma it was 92.5%; with LOX IMVI melanoma, 98.9%; in the assay with SK-MEL-28 melanoma, 109%.
For the compound `CCC1=C[C@H]2CN(CCc3c([nH]c4ccccc34)[C@@](C(=O)OC)(c3cc4c(cc3OC)N(C)[C@H]3[C@@](O)(C(=O)OC)[C@H](OC(C)=O)[C@]5(CC)[C@@H]6C[C@@H]6CN6CC[C@]43[C@@H]65)C2)C1`, the growth with HCT-15 colon is 7.44% (active); in the assay on HT29 colon it was -18.4% (active); with SNB-75 CNS, -3.68% (active); in the assay on SNB-19 CNS, 21.1%; in the assay on U251 CNS it was 13%; with PC-3 prostate, 29.4%. For the same compound, the growth with SK-MEL-5 melanoma is -25.5% (active); with UACC-62 melanoma, 17%; with LOX IMVI melanoma, 17%; in the assay with SK-MEL-28 melanoma, 58.5%.
As for `C=C(C)[C@@H]1CCC=C2CC[C@]3(C)[C@H](CC[C@@H]4[C@@]5(C)CCCNC(C)(C)[C@@H]5CC[C@]43C)[C@H]21`, the growth in the assay on HCT-15 colon is -17.7% (active); in the assay on HT29 colon, 3.02% (active); in the assay on SNB-75 CNS, 100%; with SNB-19 CNS, 15.3%; with U251 CNS it was -73% (active); with PC-3 prostate it was 38.2%. Besides, the growth is 81.9% with SK-MEL-5 melanoma, 87.7% in the assay on UACC-62 melanoma, -43.4% (active) in the assay with LOX IMVI melanoma and 96.7% in the assay with SK-MEL-28 melanoma.
Turning to `CNS(=O)(=O)c1cccc(-c2ccc3c4c(n(C)c(=O)c3c2)-c2ccccc2C4=O)c1`, the growth is 30.5% with HCT-15 colon; 45.8% in the assay with HT29 colon; 65.9% in the assay with SNB-75 CNS; 31.3% with SNB-19 CNS; 23.2% with U251 CNS; 73.4% with PC-3 prostate. Also, the growth was 48.3% with SK-MEL-5 melanoma, 56.3% with UACC-62 melanoma, 35.1% in the assay on LOX IMVI melanoma and 93% with SK-MEL-28 melanoma.
